GSTO1 inh: GSTO1 inhibition, counter-screen for RBBP9 inhibitors. P78417. recombinant GSTO1, activity-based probe fluorescence polarization. inhibition, % at 5.96 µM. 1.1% of 300,000 active;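 active = inhibition above the campaign mean inhibition plus 3 SD, cut at about 35% in these data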
PAD4 inh: blocks human protein arginine deiminase 4 | recombinant PAD4, RCA probe fluorescence polarization | Q9UM07 | inhibition, % at 6.36 µM | 0.41% of 330,000 active;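 active = percent inhibition above a cutoff equal to the mean of all tested compounds plus 3 SD, cut at about 15% in these data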
Fam108B counter: Fam108B inhibition, counter-screen for RBBP9 inhibitors. inhibition, % at 9.51 µM. 0.33% of 300,000 active. recombinant Fam108B, FP-Rh probe fluorescence polarization. AID 1947;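 active = inhibition above the screen mean inhibition plus 3 SD, computed separately per campaign, cut at about 18% in these data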;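 note: inhibitors lower polarization as less probe binds the enzyme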
LYPLA1 inh: LYPLA1 (human) inhibition in PME1 counter-screen; 0.16% of 320,000 active; O75608; recombinant LYPLA1, FP-Rh probe fluorescence polarization; AID 2174; inhibition, % at 5.9 µM;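 active = inhibition above the mean of all tested compounds plus 3 SD, set per campaign, cut at about 14% in these data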;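 note: inhibitors block serine hydrolase probe labeling of LYPLA1 so polarization falls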
Target sequence (O75608 whole entry, looked up): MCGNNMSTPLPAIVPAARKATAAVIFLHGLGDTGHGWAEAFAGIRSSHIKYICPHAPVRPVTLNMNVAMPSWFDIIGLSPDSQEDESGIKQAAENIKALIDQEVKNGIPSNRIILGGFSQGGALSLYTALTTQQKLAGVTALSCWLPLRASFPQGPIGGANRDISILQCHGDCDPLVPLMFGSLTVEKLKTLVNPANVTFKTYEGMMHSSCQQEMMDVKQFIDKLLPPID
LYPLA2 counter: LYPLA2 (human) inhibition in PME1 counter-screen; O95372; recombinant LYPLA2, FP-Rh probe fluorescence polarization; inhibition, % at 5.9 µM; 0.38% of 320,000 active; AID 2177;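 active = inhibition above the screen-wide mean plus 3 SD, limit set per campaign, cut at about 26% in these data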
PME-1 inh: blocks human protein phosphatase methylesterase 1; recombinant PME-1, FP-Rh probe fluorescence polarization; inhibition, % at 5.9 µM; 0.53% of 320,000 active;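 active = inhibition above the campaign mean of all compounds plus 3 SD, cut at about 26% in these data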;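 note: competitive labeling of PME-1 active site by serine hydrolase directed probe; inhibitors block probe labeling so polarization falls and inhibition rises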
Target sequence (Q9Y570 whole entry, looked up): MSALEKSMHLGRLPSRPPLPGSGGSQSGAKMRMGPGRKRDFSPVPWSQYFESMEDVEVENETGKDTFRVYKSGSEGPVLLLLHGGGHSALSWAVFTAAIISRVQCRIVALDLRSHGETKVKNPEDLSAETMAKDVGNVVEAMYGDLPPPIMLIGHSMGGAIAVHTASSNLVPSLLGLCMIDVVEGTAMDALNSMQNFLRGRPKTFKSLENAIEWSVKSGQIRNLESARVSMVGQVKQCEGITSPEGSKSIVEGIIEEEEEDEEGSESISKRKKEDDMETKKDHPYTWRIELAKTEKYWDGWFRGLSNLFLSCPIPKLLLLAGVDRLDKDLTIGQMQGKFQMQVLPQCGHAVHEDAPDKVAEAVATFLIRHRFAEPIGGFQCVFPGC
GSTO1 confirm: confirmation of human GSTO1 inhibitors; shares compounds with GSTO1 inh; recombinant GSTO1, probe fluorescence polarization; inhibition, % at 5.96 µM; 54% of 2,400 active;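 active = inhibition above the primary screen's cutoff, its mean inhibition plus 3 SD, cut at about 35% in these data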;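 note: loss of polarization as inhibitors block binding of rhodamine sulfonate ester activity probe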
GSTO1 ABPP inh: GSTO1 (human) inhibition by gel ABPP | shares compounds with GSTO1 inh | recombinant GSTO1, gel ABPP SE-Rh probe fluorescence | inhibition, % at 1 µM | 30% of 130 active | AID 463110;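 active = inhibition of the enzyme GSTO1 above about 75%, limit read from the data; inactive = inhibition below that limit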
Hits are given with their value; i = inactive; nt = no result shown. An excerpt weighted towards active compounds, which were near 1.8% of everything screened.

SMILES | GSTO1 inh | PAD4 inh | Fam108B counter | LYPLA1 inh | LYPLA2 counter | PME-1 inh | GSTO1 confirm | others
CC(C)CC1Nc2ccc(C(=O)NCc3ccc4c(c3)OCO4)cc2NC1=O (configuration not stated) | 44.8 | i | i | i | i | i | i
O=C(O)/C=C\C(=O)Nc1ccc(N2CCN(c3ccc(Cl)cc3)CC2)cc1 | 59 | i | i | i | i | i | i
COc1cc(C2C(C#N)=C(N)Oc3c2c(-c2ccccc2)nn3-c2ccccc2)cc(OC)c1OC (configuration not stated) | 51.9 | i | i | i | i | i | i
N#CCC(=O)N/N=C\c1ccccc1OC/C=C/c1ccccc1 | i | i | i | i | i | i | nt
O=C1c2ccccc2C(=O)C12OC2c1ccc(Cl)cc1 (configuration not stated) | 44.7 | i | i | i | i | i | i
CCN1CCN(C2=C(NS(=O)(=O)c3ccc(NC(C)=O)cc3)C(=O)c3ccccc3C2=O)CC1 | 50 | i | i | i | i | i | i
COc1cccc(CN2CCNC(=O)C2CC(=O)N(C)C2CCCCC2)c1OC (configuration not stated) | i | i | i | i | i | i | nt
CC1=C(C(=O)OCc2ccccc2)C(c2ccccc2OS(=O)(=O)c2ccccc2[N+](=O)[O-])NC(=O)N1CCCC(=O)O (configuration not stated) | 58 | i | i | i | i | i | 63
N#CC(c1nc2ccccc2nc1N1CCCC1)S(=O)(=O)c1ccccc1 (configuration not stated) | 53 | i | i | i | i | i | 56
CCOc1cc(N2CCOCC2)c(OCC)cc1NC(=O)COC(=O)[C@@H]1CCCN1S(=O)(=O)c1ccccc1F | 79.5 | i | i | i | i | i | 80.0
O=C(N/N=C/c1ccc(-c2ccccc2[N+](=O)[O-])o1)c1cccnc1 | 51 | i | i | i | i | i | i
Cc1ccc2nc(N3CC(=O)Nc4ccccc43)nc(-c3ccccc3)c2c1 | i | i | i | i | i | i | nt
CC1CC(C)CN(C(=O)Cn2c(=O)n(CCCC(=O)NCc3ccco3)c(=O)c3sccc32)C1 (configuration not stated) | i | i | i | i | i | i | nt
O=C(O)CC1S/C(=N/N=C/C=C/c2ccccc2[N+](=O)[O-])NC1=O (configuration not stated) | i | i | i | i | i | i | nt
Cc1c(N=c2c(=O)c3ccccc3c2=O)c(=O)n(-c2ccccc2)n1C | 57 | i | i | i | i | i | 77
COC(=O)[C@@]12CCCCN1[C@H](c1ccc(-c3ccc4c(c3)OCO4)cc1)[C@H]1C(=O)N(C)C(=O)[C@H]12 | nt | i | nt | nt | nt | nt | nt
NC(=O)C1CCN(c2c([N+](=O)[O-])cc(C(F)(F)F)cc2[N+](=O)[O-])CC1 | i | i | i | i | i | i | nt
O=[N+]([O-])c1ccc(O)c(/C=N/Nc2ccccc2Cl)c1 | i | i | i | i | i | i | nt
Cc1cccc2c(C(=O)O)c3cccc(C)c3nc12 | i | i | i | i | i | i | nt
CCCCC(CCC(=O)O)(C(=O)OCC)c1csc(Nc2ccccc2)n1 (configuration not stated) | i | i | i | i | i | i | nt
Cc1cccc(N2CCN(C(=O)c3ccc(NS(=O)(=O)c4c(C)noc4C)cc3)CC2)c1C | i | i | i | i | i | i | nt
COc1cc2c(cc1OC)C(C(=O)Nc1ccc3c(c1)OCCO3)C(c1cccnc1)N(C)C2=O (configuration not stated) | i | i | i | i | i | i | nt
CCOC(=O)c1cc(C#N)c(SC(C)C(=O)NC2CCCCC2)nc1C (configuration not stated) | nt | i | nt | i | i | i | nt
Nc1nc(SCC(=O)Nc2cc(Cl)ccc2Cl)n[nH]1 | nt | i | nt | nt | nt | nt | nt
O=C(c1[nH]ncc1-c1cccc(Br)c1)C1CO1 (configuration not stated) | 82.1 | i | i | i | i | i | 89.7 | GSTO1 ABPP inh=i
SMILES | GSTO1 inh | PAD4 inh | Fam108B counter | LYPLA1 inh | LYPLA2 counter | PME-1 inh | GSTO1 confirm | others
CCOc1cccc(CN2CCCC(N3CCc4cc(OC)c(OC)cc4C3)C2)c1O (configuration not stated) | i | i | i | i | i | i | nt
Cc1ccc(NC2=C(N3CCCCC3)C(=O)c3ccccc3C2=O)cc1 | 65 | i | i | i | i | i | 46
COc1ccc(C(CNS(=O)(=O)c2cccc(F)c2)N2CCCC2)cc1 (configuration not stated) | nt | i | nt | nt | nt | nt | nt
NC1=C(Br)C(=O)c2ccccc2C1=O | 66 | i | i | i | i | i | i
O=C(N/N=C/c1cn(-c2cccs2)nc1-c1ccccc1)c1ccccc1Br | i | i | i | i | i | i | nt
O=C1CC(N2CCOCC2)=NN1c1ccc([N+](=O)[O-])cc1 | 48.2 | i | i | i | i | i | i
COc1ccc(C(=O)NCC(=O)OCC(=O)Nc2cc([N+](=O)[O-])ccc2F)cc1 | i | i | i | i | i | i | nt
COc1ccccc1/C=C1\SC(=O)N(CCC(=O)NNC(=O)c2ccccc2Cl)C1=O | 51 | i | i | i | i | i | i
O=C(O/N=C\c1ccc(N2CCCCC2)c([N+](=O)[O-])c1)c1cccc(Cl)c1 | i | i | i | i | i | i | nt
C=CCOc1ccccc1CN(C(=O)CCl)c1ccc2c(c1)OCO2 | 95 | i | i | i | i | i | 86 | GSTO1 ABPP inh=75
O=C(O)Cc1c[nH]c2ccccc12 | i | i | i | i | i | i | nt
Cc1c(C(=O)c2ccc(F)cc2F)c2ccccn2c1CCC#N | 39.1 | i | i | i | i | i | i
COc1ccc(C(C(=O)NC2CCCC2)N(C(=O)c2ccoc2C)c2ccc(C)cc2)cc1 (configuration not stated) | i | i | i | i | i | i | nt
Cc1ccc(N=Cc2ccc[nH]2)c(O)c1 | 38 | i | i | i | i | i | i
Cc1ccc(O)c(O)c1 | 54.6 | i | i | i | i | i | i
Cc1ccc(C)c(N2CCN(C(=O)c3ccc(CSc4nc5ccncc5[nH]4)cc3)CC2)c1 | i | i | i | i | i | i | nt
COC(=O)c1sccc1NC(=O)c1csc(C)c1 | i | i | i | i | i | i | nt
O=C1/C(=N\S(=O)(=O)c2cccs2)C([n+]2cccc(Cc3ccccc3)c2)=C([O-])c2ccccc21 | 87 | i | i | i | i | i | 83
O=C(Nc1ccccc1)/C(=C/c1ccc2c(c1)OCO2)NC(=O)c1ccco1 | i | i | i | i | i | i | nt
CC1=NN(c2ccccc2)C(=O)/C1=C\N(O)c1ccccc1 | 48 | i | i | i | i | i | 41
COc1ccc(C(C(=O)NC2CCCCC2)N(C(=O)CCl)c2cccc(Cl)c2)cc1 (configuration not stated) | 81 | i | i | i | i | i | 90 | GSTO1 ABPP inh=83
O=c1cc(CCl)nc(Cc2c(Cl)cccc2Cl)[nH]1 | 93 | i | i | i | i | i | 97 | GSTO1 ABPP inh=82
CC(C)=NOc1cc(NC(=O)CCl)cc([N+](=O)[O-])c1 | 80.0 | i | i | i | i | i | 99.5
Cc1ccc(OCC(=O)OC(C)CN2CCCCC2)cc1 (configuration not stated) | i | i | i | i | i | i | nt
CO[C@H]1C=CO[C@@]2(C)Oc3c(C)c(O)c4c(O)c(c(C=NN5CCN(C)CC5)c(O)c4c3C2=O)NC(=O)C(C)=CC=C[C@H](C)[C@H](O)[C@@H](C)[C@@H](O)[C@@H](C)[C@H](OC(C)=O)[C@@H]1C | 77 | i | i | i | i | i | 70
CC(=O)Oc1c(Cl)c(N2CCOCC2)c(OC(C)=O)c2ccccc12 | 44 | i | i | i | i | i | i
Cc1cc(C)n(/N=C\c2c(O)ccc3ccccc23)c(=O)c1C(N)=O | 43 | i | i | i | i | i | i
COc1cccc(NC(=O)N2CCC(n3nnc4ccccc43)CC2)c1 | i | i | i | i | i | i | nt
CC(C)(C)NC(=O)CN1CCN(C(=O)CCl)CC1 | 82 | i | i | i | i | i | 96 | GSTO1 ABPP inh=i
